In PubChem BioAssay (NCATS):
Inconclusive results are not listed. Calls of active or inactive are those of the source. Calls come from the whole dose curve; as a rule, active = well fitted cell-killing curve with a large enough effect; inconclusive = small, poorly fitted or top-dose-only effect; inactive = flat fitted curve, though single readings scatter.

assay: Quantitative highthroughput screen to assess conditional lethalithy of P12 Ichikawa cells grown in Human Plasma-Like Medium with dialyzed fetal bovine serum (HPLM+ds) (AID 1963879); details: ATP luminescence, 48 h; Potency: viability; series mostly up to 45.8 µM; viability: at the top concentration
In short: (§1)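 Each medium arm—HPLM with 10% dialyzed FBS, or RPMI1640 with 5 mM glucose and 10% untreated or dialyzed FBS—was screened against an 11-point, 3-fold compound titration for 48 h at 37 °C, with CellTiter-Glo luminescence as endpoint.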
Note: nearly all actives have a fitted effect of over 35% in size.
Potency is the fitted concentration of half-maximal effect.

Row | Structure (SMILES) | viability | Potency
1 | COc1cccc(N(C)C(=S)Oc2ccc3c(c2)CCCC3)n1 | 94.9% (inactive) | –
2 | CCCCC(C=O)NC(=O)C(CC(C)C)NC(=O)OCc1ccccc1 (stereo not given) | 90.5% (inactive) | –
3 | Fc1ccc(C(c2ccc(F)cc2)N2CCN(CC=Cc3ccccc3)CC2)cc1 | 96.7% (inactive) | –
4 | Cc1nn(C)c2c1C(c1ccc(C(F)(F)F)cc1)C(C#N)=C(N)O2 (stereo not given) | 102% (inactive) | –
5 | CCCCCCCCCCCCCCCC(=O)OC[C@@H](NC(=O)C(Cl)Cl)[C@H](O)c1ccc([N+](=O)[O-])cc1 | 101% (inactive) | –
6 | COc1cc(C=CC(=O)CC(=O)C=Cc2ccc(O)c(OC)c2)ccc1O | – | 21500 nM (active)
7 | Cc1c(-c2cccc3c(CCCOc4cccc5ccccc45)c(C(=O)O)n(Cc4cccnc4)c23)c(COc2ccc(N3CCN([S+](=O)([O-])N(C)C)CC3)cc2)nn1C | 87.4% (inactive) | –
8 | C[C@]12C=CC(=O)N[C@@H]1CC[C@H]1[C@H]3CC[C@@H](C(=O)Nc4cc(C(F)(F)F)ccc4C(F)(F)F)[C@@]3(C)CC[C@@H]12 | 103% (inactive) | –
9 | CCC=CC[C@H]1C(=O)CC[C@@H]1CC(=O)OC | 98.9% (inactive) | –
10 | CS[C@H]1SC[C@@H]2C(=O)N(C)[C@H](C(C)C)C(=O)OC[C@H](NC(=O)c3cnc4ccccc4n3)C(=O)N[C@H](C)C(=O)N(C)[C@@H]1C(=O)N(C)[C@H](C(C)C)C(=O)OC[C@H](NC(=O)c1cnc3ccccc3n1)C(=O)N[C@H](C)C(=O)N2C | – | 20.9 nM (active)
11 | O=C(C=CC#Cc1cccc(NS(=O)(=O)c2ccccc2)c1)NO | – | 2350 nM (active)
12 | C[C@@H]1[C@H](C)CC[C@]2(C(=O)O)CC[C@]3(C)C(=CC[C@@H]4[C@@]5(C)C[C@@H](O)[C@H](O)[C@@](C)(CO)[C@H]5CC[C@]43C)[C@@H]12 | 94.2% (inactive) | –
13 | O=C(C=Cc1c(C(=O)O)[nH]c2cc(Cl)cc(Cl)c12)Nc1ccccc1 | 95.1% (inactive) | –
14 | Nc1ncnc2c1ncn2[C@@H]1O[C@H](CO)C[C@@H]1O | 100% (inactive) | –
15 | CCC(=O)OCC(=O)[C@@]1(OC(=O)CC)[C@@H](C)C[C@@H]2[C@H]3CCC4=CC(=O)C=C[C@]4(C)[C@@]3(F)[C@@H](O)C[C@@]21C | – | 5900 nM (active)
16 | CCN(CC)CCNC(=O)c1c(C)[nH]c(C=C2C(=O)Nc3ccc(F)cc32)c1C | – | 270 nM (active)

Row | Structure (SMILES) | viability | Potency
17 | CCC(=C(CC)c1ccc(O)cc1)c1ccc(O)cc1 | 107% (inactive) | –
18 | CC(C)c1onc(-c2c(Cl)cccc2Cl)c1COc1ccc(C=Cc2cccc(C(=O)O)c2)c(Cl)c1 | 91.6% (inactive) | –
19 | O=C(NNC(=O)c1ccc(CNS(=O)(=O)c2ccc(F)c(Cl)c2)cc1)c1ccccc1 | 105% (inactive) | –
20 | CNC[C@@H](O)[C@@H](O)[C@H](O)[C@H](O)CO | 96% (inactive) | –
21 | CO[C@H]1/C=C\O[C@@]2(C)Oc3c(C)c(O)c4c(O)c(c(C=NN5CCN(C6CCCC6)CC5)c(O)c4c3C2=O)NC(=O)C(C)=CC=C[C@H](C)[C@H](O)[C@@H](C)[C@@H](O)[C@@H](C)[C@H](OC(C)=O)[C@H]1C | – | 2640 nM (active)
22 | CC(C=CC1=C(C)CCCC1(C)C)=CC=CC(C)=CC(=O)O | – | inactive
23 | C[C@H](CCC(=O)O)[C@H]1CC[C@H]2[C@H]3[C@@H](CC[C@]12C)[C@@]1(C)CC[C@@H](O)C[C@H]1C[C@@H]3O | 95.8% (inactive) | –
24 | CCCCCCCc1ccc(CCc2cccc(O)c2C(=O)O)cc1 | 85% (inactive) | –
25 | Cc1cccc(C#Cc2ccccc2)n1 | 95.6% (inactive) | –
26 | C[C@H]1[C@H](NC(=O)C(=NOC(C)(C)C(=O)O)c2csc(N)n2)C(=O)N1S(=O)(=O)O | 102% (inactive) | –
27 | CC[C@]1(O)C[C@@H]2CN(CCc3c([nH]c4ccccc34)[C@@](C(=O)OC)(c3cc4c(cc3OC)N(C=O)[C@@H]3C45CCN4CC=C[C@](CC)([C@H]45)[C@@H](OC(C)=O)[C@]3(O)C(=O)OC)C2)C1 (stereo not given in full) | 97.3% (inactive) | –
28 | COC(=O)N[C@H](C(=O)N1CCC[C@@H]1c1ncc(-c2ccc(-c3ccc(-c4cnc([C@@H]5CCCN5C(=O)[C@@H](NC(=O)OC)C(C)C)[nH]4)cc3)cc2)[nH]1)C(C)C | 97.2% (inactive) | –
29 | CC(C)=CCCC(C)=CCCC(C)=CCCC(C)=CCCC(C)=CCCC(C)=CCCC(C)=CCCC(C)=CCCC(C)=CCO | 109% (inactive) | –
30 | OCC(O)C(O)C(O)CO (stereo not given) | 100% (inactive) | –
31 | C[C@@H]1CC=CC=CC=CC=C[C@@H](O[C@@H]2O[C@H](C)[C@@H](O)[C@H](N)[C@H]2O)C[C@@H]2O[C@](O)(C[C@@H](O)C[C@@H]3O[C@@H]3C=CC(=O)O1)C[C@H](O)[C@@H]2C(=O)O | 101% (inactive) | –

assay: Quantitative highthroughput screen to assess conditional lethalithy of P12 Ichikawa cells grown in RPMI1640 with dialyzed fetal bovine serum (RPMI+ds) (AID 1963880); details: ATP luminescence, 48 h; Potency: P12-Ichikawa viability; series mostly up to 45.8 µM; viability: at the top concentration;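 for viability: 100% = DMSO wells and 0% = empty wells on each plate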
In short: as §1

Row | Structure (SMILES) | viability | Potency
32 | COc1cccc(N(C)C(=S)Oc2ccc3c(c2)CCCC3)n1 | 86.4% (inactive) | –
33 | Fc1ccc(C(c2ccc(F)cc2)N2CCN(CC=Cc3ccccc3)CC2)cc1 | 99% (inactive) | –
34 | Cc1nn(C)c2c1C(c1ccc(C(F)(F)F)cc1)C(C#N)=C(N)O2 (stereo not given) | 95.4% (inactive) | –
35 | CCCCCCCCCCCCCCCC(=O)OC[C@@H](NC(=O)C(Cl)Cl)[C@H](O)c1ccc([N+](=O)[O-])cc1 | 101% (inactive) | –
36 | COc1cc(C=CC(=O)CC(=O)C=Cc2ccc(O)c(OC)c2)ccc1O | – | 34000 nM (active)
37 | Cc1c(-c2cccc3c(CCCOc4cccc5ccccc45)c(C(=O)O)n(Cc4cccnc4)c23)c(COc2ccc(N3CCN([S+](=O)([O-])N(C)C)CC3)cc2)nn1C | 83.1% (inactive) | –
38 | C[C@]12C=CC(=O)N[C@@H]1CC[C@H]1[C@H]3CC[C@@H](C(=O)Nc4cc(C(F)(F)F)ccc4C(F)(F)F)[C@@]3(C)CC[C@@H]12 | 97.4% (inactive) | –
39 | CCC=CC[C@H]1C(=O)CC[C@@H]1CC(=O)OC | 102% (inactive) | –
40 | CS[C@H]1SC[C@@H]2C(=O)N(C)[C@H](C(C)C)C(=O)OC[C@H](NC(=O)c3cnc4ccccc4n3)C(=O)N[C@H](C)C(=O)N(C)[C@@H]1C(=O)N(C)[C@H](C(C)C)C(=O)OC[C@H](NC(=O)c1cnc3ccccc3n1)C(=O)N[C@H](C)C(=O)N2C | – | 10.5 nM (active)
41 | O=C(C=CC#Cc1cccc(NS(=O)(=O)c2ccccc2)c1)NO | – | 2090 nM (active)
42 | C[C@@H]1[C@H](C)CC[C@]2(C(=O)O)CC[C@]3(C)C(=CC[C@@H]4[C@@]5(C)C[C@@H](O)[C@H](O)[C@@](C)(CO)[C@H]5CC[C@]43C)[C@@H]12 | 105% (inactive) | –
43 | O=C(C=Cc1c(C(=O)O)[nH]c2cc(Cl)cc(Cl)c12)Nc1ccccc1 | 101% (inactive) | –
44 | CCC(=O)OCC(=O)[C@@]1(OC(=O)CC)[C@@H](C)C[C@@H]2[C@H]3CCC4=CC(=O)C=C[C@]4(C)[C@@]3(F)[C@@H](O)C[C@@]21C | – | 2350 nM (active)
45 | CCN(CC)CCNC(=O)c1c(C)[nH]c(C=C2C(=O)Nc3ccc(F)cc32)c1C | – | 340 nM (active)
46 | CCC(=C(CC)c1ccc(O)cc1)c1ccc(O)cc1 | 97.3% (inactive) | –
47 | CC(C)c1onc(-c2c(Cl)cccc2Cl)c1COc1ccc(C=Cc2cccc(C(=O)O)c2)c(Cl)c1 | 80.4% (inactive) | –
48 | O=C(NNC(=O)c1ccc(CNS(=O)(=O)c2ccc(F)c(Cl)c2)cc1)c1ccccc1 | 104% (inactive) | –
49 | CNC[C@@H](O)[C@@H](O)[C@H](O)[C@H](O)CO | 99.6% (inactive) | –
50 | CO[C@H]1/C=C\O[C@@]2(C)Oc3c(C)c(O)c4c(O)c(c(C=NN5CCN(C6CCCC6)CC5)c(O)c4c3C2=O)NC(=O)C(C)=CC=C[C@H](C)[C@H](O)[C@@H](C)[C@@H](O)[C@@H](C)[C@H](OC(C)=O)[C@H]1C | – | 2640 nM (active)
51 | CC(C=CC1=C(C)CCCC1(C)C)=CC=CC(C)=CC(=O)O | – | inactive
52 | C[C@H](CCC(=O)O)[C@H]1CC[C@H]2[C@H]3[C@@H](CC[C@]12C)[C@@]1(C)CC[C@@H](O)C[C@H]1C[C@@H]3O | 93.9% (inactive) | –
53 | CCCCCCCc1ccc(CCc2cccc(O)c2C(=O)O)cc1 | 78.7% (inactive) | –
54 | Cc1cccc(C#Cc2ccccc2)n1 | 78.2% (inactive) | –
55 | C[C@H]1[C@H](NC(=O)C(=NOC(C)(C)C(=O)O)c2csc(N)n2)C(=O)N1S(=O)(=O)O | 97.5% (inactive) | –
56 | CC[C@]1(O)C[C@@H]2CN(CCc3c([nH]c4ccccc34)[C@@](C(=O)OC)(c3cc4c(cc3OC)N(C=O)[C@@H]3C45CCN4CC=C[C@](CC)([C@H]45)[C@@H](OC(C)=O)[C@]3(O)C(=O)OC)C2)C1 (stereo not given in full) | 100% (inactive) | –
57 | COC(=O)N[C@H](C(=O)N1CCC[C@@H]1c1ncc(-c2ccc(-c3ccc(-c4cnc([C@@H]5CCCN5C(=O)[C@@H](NC(=O)OC)C(C)C)[nH]4)cc3)cc2)[nH]1)C(C)C | 87.4% (inactive) | –
58 | CC(C)=CCCC(C)=CCCC(C)=CCCC(C)=CCCC(C)=CCCC(C)=CCCC(C)=CCCC(C)=CCCC(C)=CCO | 100% (inactive) | –
59 | OCC(O)C(O)C(O)CO (stereo not given) | 111% (inactive) | –
60 | C[C@@H]1CC=CC=CC=CC=C[C@@H](O[C@@H]2O[C@H](C)[C@@H](O)[C@H](N)[C@H]2O)C[C@@H]2O[C@](O)(C[C@@H](O)C[C@@H]3O[C@@H]3C=CC(=O)O1)C[C@H](O)[C@@H]2C(=O)O | 101% (inactive) | –
